Calb FLC: C. albicans growth inhibition with fluconazole, primary screen, CaCi-2 strain, Alamar Blue fluorescence; C. albicans CaCi-2 (fluconazole-resistant clinical isolate) + fluconazole, 48 h; growth inhibition, % (test concentration not listed); hit rate 0.57% among 300,000; AID 1979, 2009;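 active = growth inhibition above about 58% in most replicates, limit read from the data, passing the limit was not always enough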;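 also: all wells also contain fluconazole at 8 µg/ml as a sub-toxic cotreatment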
HIF act: HIF pathway transcriptional activators, primary screen, cell-based, U2OS HRE-luciferase, luminescence. U2OS HRE-luciferase reporter; normalized: DMSO 0%, desferrioxamine 100%. activation, % at 7.5 µM (by protocol). hit rate 0.32% among 300,000. AID 1910, 2009;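 active = mean activation of at least 10% of the iron chelator positive control signal, with at least half of replicates also reaching 10%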
zVAD death inh: inhibitors of zVAD-triggered necroptosis, primary screen, L929 cells; AID 1377, 2008; L929 zVAD necroptosis rescue, ATP luminescence, 24 h; with zVAD 60 µM; hit rate 0.38% among 220,000; viability rescue, % at 10 µM;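 active = activation, scaled between plate controls, above about 75%, limit read from the data; inactive = activation under that limit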
TNF necrop inh: inhibitors of TNF-alpha triggered necroptosis, primary screen, cell-based, Jurkat FADD-/-, single concentration; Jurkat FADD-/- TNF necroptosis rescue, ATP luminescence, 24 h; 0 = TNF only, 100 = no-TNF cells; hit rate 0.068% among 220,000; activation (protection from cell death), % at 10 µM; AID 463075, 2010;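 active = activation, meaning protection from cell death, of at least 50% relative to plate controls; inactive = activation below 50%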;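 also: necroptosis triggered by 40 ng/mL TNF-alpha added together with compound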
Each line names hits and unclear results; the compound was inactive in the other large screens. Hits are enriched below; roughly 1.1% of the tested compounds scored in any of these assays.

Oc1ccccc1/C=N/Nc1ncc(Br)cn1	HIF act 34
Cc1ccc(S(=O)(=O)C(C#N)c2nc3ccccc3nc2N2CCN(C)CC2)cc1C (centres undefined)	Calb FLC 82.9
CC(=O)c1c(C)[nH]c(C(=O)OCc2ccccc2)c1C	none
COc1ccc(-n2ncc3c2CC(C)(C)CC3NC(=O)c2c(C)cc(=O)oc2C)cc1 (centres undefined)	none (no result: zVAD death inh, TNF necrop inh)
COc1ccc(NC(=O)COc2cc(C)cc(C)c2)cc1S(=O)(=O)N1CCCCC1	none (no result: zVAD death inh, TNF necrop inh)
COc1ccc(/C=C/c2cc(-c3ccc(C)cc3)o[n+]2C)cc1	Calb FLC 89.7
COc1cc(NC(=O)CN2CCN(CC(=O)Nc3ccccc3OC)CC2)cc(OC)c1	none (no result: zVAD death inh, TNF necrop inh)
O=C(NCc1cccs1)C1CC(=O)N(C2CCCC2)C1 (centres undefined)	HIF act 214
COC(=O)c1cn(C(=O)c2cccc(Br)c2)c2ccccc12	none (no result: zVAD death inh, TNF necrop inh)
Cc1cc(C)cc(OCC(=O)NNC(=S)NC(=O)C2CC2)c1	Calb FLC 118.8 (no result: zVAD death inh, TNF necrop inh)
COc1cc(OC)cc(N(C(=O)C2COc3ccccc3O2)C(C(=O)NC2CCCCC2)c2ccc(O)cc2)c1 (centres undefined)	Calb FLC 90.5
O=C(CN1CCN(Cc2ccccc2)CC1)Nc1ccc(Cl)cc1	none (no result: zVAD death inh, TNF necrop inh)
COc1cccc(NC(=O)c2ccc(N3C(=O)C4CC=CCC4C3=O)cc2)c1 (centres undefined)	none (no result: zVAD death inh, TNF necrop inh)
Cn1cc(/C=N/NC(=O)c2ccccc2O)c2ccccc21	none (no result: zVAD death inh, TNF necrop inh)
CCOC(=O)c1ccc(Oc2nc(N(C)C)nc(N(C)C)n2)cc1	none
Cn1c(N)c(S(=O)(=O)N2CCN(c3cccc(Cl)c3)CC2)c(=O)n(C)c1=O	none (no result: zVAD death inh, TNF necrop inh)
NS(=O)(=O)c1ccc(CCNC(=O)C(=O)NCC2OCCN2S(=O)(=O)c2ccc(Cl)cc2)cc1 (centres undefined)	none (no result: zVAD death inh, TNF necrop inh)
O=C(NNC(=O)c1cc2ccccc2cc1O)Nc1ccccc1F	Calb FLC 87.1 (no result: zVAD death inh, TNF necrop inh)
Cc1ccc(C2(O)CN(c3ccccc3C)C3=[N+]2CCS3)cc1 (centres undefined)	HIF act 12
Oc1ccc(Cl)cc1C1=NNC(c2cccs2)C1 (centres undefined)	none
Cc1nn(-c2ccccc2)c(N2CCCC2)c1/C=N/NC(=O)c1ccccc1O	Calb FLC 91
O=C(CCC(=O)N1CCN(Cc2ccc(F)cc2)CC1)Nc1nnc(C2CCCCC2)s1	none (no result: zVAD death inh, TNF necrop inh)
Cc1ccc(CNC(=O)NC2CCCCC2)cc1	HIF act 18.0
C=CCNC(=O)/C(=C/c1cn(-c2ccccc2)nc1-c1cccc([N+](=O)[O-])c1)NC(=O)c1ccccc1	HIF act 229.8
O=C(NNC(=O)C1CCN(c2ncccn2)CC1)c1ccc(F)cc1	none (no result: zVAD death inh, TNF necrop inh)
C(#Cc1ccccc1)C[N+]1(CC#Cc2ccccc2)CCCCC1	Calb FLC 82.1
C[C@@H](CN1C(=O)C(=O)NC[C@@H]1C)NC(=O)CC12CC3CC(CC(C3)C1)C2	none (no result: zVAD death inh, TNF necrop inh)
Cn1c(N/N=C/c2cc3ccccc3nc2Cl)nc2ccccc21	HIF act 21.9
Cc1ccc(Nc2nnc(-c3ccc(N4CCOCC4)c([N+](=O)[O-])c3)c3ccccc23)cc1	none
O=C1[C@@H]2C(c3cccnc3)=NO[C@@H]2C(=O)N1c1ccc2ccccc2c1	none
COc1ccc(C(=O)Nc2cccc(C)c2)cc1S(=O)(=O)N1CCOCC1	none
CC(C)(C)n1cnc2cc(NS(=O)(=O)c3ccccc3)ccc21	none
Cn1c(=O)n(C)c2cc(NC(=O)c3ccccc3NS(C)(=O)=O)ccc21	none (no result: zVAD death inh, TNF necrop inh)
O=C(O)c1ccc(Nc2cnc3ccccc3n2)cc1	Calb FLC 95
CC(C)c1cc(-c2cc(C(=O)NCc3ccccc3)on2)nc(NC2CCCC2)n1	HIF act 18.2
Cc1ccc(CNC(=S)NC2CCCCC2)cc1	none (no result: zVAD death inh, TNF necrop inh)
Nc1c(S(=O)(=O)c2ccccc2)c2nc3ccccc3nc2n1CCN1CCOCC1	Calb FLC 88 (no result: zVAD death inh)
CCC(=O)NC(c1cccs1)c1cc(Cl)c2cccnc2c1O (centres undefined)	Calb FLC 99.2, HIF act 31.1
Cc1ccc2nc(NNC(=O)c3ccc(S(=O)(=O)N4CCc5ccccc5C4)cc3)sc2c1	HIF act 99 (no result: zVAD death inh)
COc1cc(C2CC(=O)Nc3n[nH]c(-c4ccccc4)c32)cc(OC)c1OC (centres undefined)	none
CCOc1cc(/C=C(\C#N)C(=O)NCC2CCCO2)ccc1OCC(N)=O (centres undefined)	Calb FLC 105
Cc1cc(Br)ccc1OCC(=O)NNC(=O)C(=O)Nc1ccccc1	Calb FLC 88.6
O=C(NCCCl)NNC(=O)c1cc2ccccc2cc1O	none
CC(C)CCOc1cccc(OCC(=O)Nc2ccncc2)c1	Calb FLC 107.6 (no result: zVAD death inh, TNF necrop inh)
COc1cccc(CNC(=O)CCC2CCCN(C(=O)c3ccccc3N(C)C)C2)c1 (centres undefined)	none (no result: zVAD death inh, TNF necrop inh)
Cc1[nH]n(-c2ccccc2)c(=O)c1/C=N/c1ccccn1	none
CC(=O)Nc1ccc(S(=O)(=O)N(C)CC(=O)OC(C)C(=O)N(C)Cc2ccccc2)cc1 (centres undefined)	none (no result: zVAD death inh, TNF necrop inh)
Cc1cc(C)c(C(=O)N2CCCC(N3CCN(c4cccc(C(F)(F)F)c4)CC3)C2)o1 (centres undefined)	HIF act 135 (no result: zVAD death inh, TNF necrop inh)
Cc1nc(/N=C\c2ccc(N(C)C)cc2)sc1C	none (no result: zVAD death inh, TNF necrop inh)
O=C(CCc1nnc2n(Cc3ccccc3)c(=O)c3ccccc3n12)NCCN1CCOCC1	none (no result: zVAD death inh, TNF necrop inh)
Fc1ccc2c(c1)C(c1ccncc1)=NNC(c1cccnc1)=N2	Calb FLC 81
Nc1ccc(N2CCCCCC2)cc1	none (no result: Calb FLC, HIF act)
COc1cc2c(cc1OC)C(c1ccccc1)N(S(C)(=O)=O)CC2 (centres undefined)	HIF act 28
CC(Oc1ccccc1F)C(=O)NNC(=O)CCNC(=O)c1ccco1 (centres undefined)	none (no result: zVAD death inh, TNF necrop inh)
C=CCN(CC=C)C(=O)CCc1nnc(CCc2c[nH]c3ccccc23)o1	none
O=C1OCc2cc(NC(=O)C3CCCO3)ccc21 (centres undefined)	none
CCCNC(=O)c1ccccc1C(=O)NC1(C(=O)NCCC)CCCC1	none
CC(C)c1ccc2oc(=O)cc(CN3CCOCC3)c2c1	HIF act 40 (no result: zVAD death inh, TNF necrop inh)
Cc1oc(-c2ccc(Cl)cc2)nc1CS(=O)CC(=O)NCCN1CCCCCC1 (centres undefined)	HIF act 109 (no result: zVAD death inh, TNF necrop inh)
CC(=O)N1CCOc2ccc(S(=O)(=O)NCc3ccc(F)cc3)cc21	none (no result: zVAD death inh, TNF necrop inh)
COc1ccc(-n2nc(C(=O)NCC(=O)NCCC3=CCCCC3)c3ccccc3c2=O)c(OC)c1	Calb FLC 97 (no result: zVAD death inh, TNF necrop inh)
COc1cccc(NC(=O)c2ccc(N3C(=O)C4CC=C(C)CC4C3=O)cc2)c1 (centres undefined)	none (no result: zVAD death inh, TNF necrop inh)
CCNS(=O)(=O)c1ccc(NC(=O)c2cccnc2)cc1	Calb FLC 99.6
O=C(Sc1cccc2cccnc12)c1ccccc1Br	Calb FLC 112 (no result: zVAD death inh, TNF necrop inh)
